Sampled rows, rich in hits. Any-hit rate of the full collection: about 7.5%.
HCV inhibitor: HCV inhibition; 3.4% of 340,000 active; AID 651820; Potency, µM (titrated, usually from 41.8 µM), actives largely listed as inhibitors; Huh7.5.1 HCVcc-Cre infection, luciferase reporter, 44 h
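Cells seeded at 1,000/well and cultured 4 h, then compounds added followed by HCVcc-Cre virus (~0.5 moi). After 44 h further culture, luciferase substrate was added, plates held 15 min at room temperature, and luminescence read for 15 sec.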
Vaccinia Venus: vaccinia inhibition (Venus reporter). Vaccinia virus Venus reporter expression, fluorescence. Potency, µM (doses to about 36.5 µM), hits mostly inhibitors. 0.46% of 330,000 active; calls by dose curve; tested in A549 cells; also: nearly all actives have a fitted effect of over 30% in size
FMDV antiviral: antivirals against foot and mouth disease virus; FMDV antiviral cell-based qHTS; Potency, µM (series often up to 57.9 µM), most hits filed as inhibitors; 1.2% of 410,000 active; AID 1159524; calls by dose curve; tested in HEK293T cells; also: read-out not given here; nearly all actives have a fitted effect of over 45% in size
Giardia FBPA inh: blocks Giardia fructose-bisphosphate aldolase activity; A8B2U2; purified Giardia FBPA; Potency, µM (doses to about 59.6 µM), usual class: inhibitors; 0.71% of 290,000 active; also: nearly all actives have a fitted effect of over 55% in size
Target sequence (A8B2U2 whole entry, looked up): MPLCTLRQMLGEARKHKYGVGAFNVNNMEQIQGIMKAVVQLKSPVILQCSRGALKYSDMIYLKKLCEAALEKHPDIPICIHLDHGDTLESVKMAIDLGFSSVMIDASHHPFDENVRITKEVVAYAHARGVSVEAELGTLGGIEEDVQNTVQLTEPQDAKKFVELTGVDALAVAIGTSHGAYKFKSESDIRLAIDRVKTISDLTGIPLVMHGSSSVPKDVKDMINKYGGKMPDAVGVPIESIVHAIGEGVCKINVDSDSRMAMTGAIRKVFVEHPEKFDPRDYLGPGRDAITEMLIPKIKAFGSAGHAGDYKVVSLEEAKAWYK
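Giardia FBPA (40 nM reagent) was preincubated 10 min at RT with compound (up to 57.5 uM final), then substrate plus GAPDH/TPI/NAD/arsenate coupling system with diaphorase/resazurin was added; resorufin fluorescence (525/598 nm) was read after 20 min.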
HCMV inh: blocks human cytomegalovirus replication; 4.5% of 410,000 active; activity change, negative = inhibition, % at 57.5 µM; HFF cells, HCMV-luciferase reporter, 72 h; active compounds read low; in the data active = activity change below about -60%; inconclusive = no clear call, values can overlap the other calls; inactive = above about -39%
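Steps: HFFs plated, 16 h 37C; compounds added; HCMV-luciferase added to MOI 1 PFU/cell; 72 h 37C; OneGlo reagent, 5 min room temperature; luminescence read, normalized to controls.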
VACV mCherry inh: vaccinia inhibition (mCherry reporter); Vaccinia virus mCherry reporter infection, fluorescence; Potency, µM (highest dose often 36.5 µM), hits mostly inhibitors; 0.63% of 310,000 active; calls by dose curve; tested in A549 cells; also: nearly all actives have a fitted effect of over 35% in size
A number is an active result; [ ] = another dose, or the depositor's remark. Unless noted, calls follow the shape of the dose curve; as a rule, active = well fitted curve in the direction sought with a large enough effect; inconclusive = small, poorly fitted or top-dose-only effect, or another doubt; inactive = no such curve, though single readings can be large; an effect the other way counts as inactive or inconclusive.

How did COc1ccccc1CN1CCCCC1c1cccnc1 (stereo not drawn) do in these assays?
HCV inhibitor: inactive; FMDV antiviral: inactive; Giardia FBPA inh: inactive; HCMV inh: -86

What do the screens show for `CCOc1ccc(NC(=O)c2ccc(CNc3c(N4CCCC4)c(=O)c3=O)cc2)cc1`?
HCV inhibitor: inactive; FMDV antiviral: inactive; Giardia FBPA inh: inactive; HCMV inh: inactive

What do the screens show for `S=C(NCc1ccncc1)Nc1cccc(Cl)c1`?
HCV inhibitor: inactive; Vaccinia Venus: inactive; FMDV antiviral: inactive; Giardia FBPA inh: inactive; HCMV inh: inactive; VACV mCherry inh: inactive

Results for C/C(=N\O)c1oc2ccc3c(C)cc(=O)oc3c2c1C ?
HCV inhibitor: inactive; Vaccinia Venus: inactive; FMDV antiviral: inactive; Giardia FBPA inh: inactive; HCMV inh: -63; VACV mCherry inh: inactive

Results for CN(C(=O)CSc1nc2ccc(NC(=O)c3ccccc3)cc2s1)c1ccccc1 ?
Vaccinia Venus: inactive; FMDV antiviral: inconclusive; HCMV inh: inactive; VACV mCherry inh: inactive

Results for N/C(=N\OC(=O)c1cccc(Cn2cc(C(F)(F)F)ccc2=O)c1)c1ccc(Cl)cc1 ?
HCV inhibitor: inactive; Vaccinia Venus: inactive[7.34 µM]; FMDV antiviral: inconclusive; Giardia FBPA inh: inactive; HCMV inh: -64; VACV mCherry inh: inactive[7.34 µM]

What do the screens show for `CC(C#N)(NC(=O)CN1CCN(S(=O)(=O)c2ccccc2Cl)CC1)C1CC1` (stereo not drawn)?
HCV inhibitor: inactive; FMDV antiviral: inactive; HCMV inh: inactive

What do the screens show for `Brc1ccccc1CN1CCC(N2CCCCC2)CC1`?
HCV inhibitor: 4µM; FMDV antiviral: inactive; Giardia FBPA inh: inactive; HCMV inh: inactive

Results for COc1ccc2nc(SCC(=O)N3CCCCCC3)c(C#N)cc2c1 ?
HCV inhibitor: 6.31µM; Vaccinia Venus: inactive; FMDV antiviral: inactive; Giardia FBPA inh: inactive; HCMV inh: inactive; VACV mCherry inh: inactive

How did CCOC(=O)N1CCC(NC(=O)CS(=O)Cc2nc(-c3ccc(Cl)cc3)oc2C)CC1 (stereo not drawn) do in these assays?
HCV inhibitor: inactive; FMDV antiviral: inconclusive; HCMV inh: inconclusive

What do the screens show for `COc1cc(OC)cc(C(=O)N[C@H](C(=O)OCc2cc(=O)oc3cc(C)ccc23)C(C)C)c1`?
HCV inhibitor: inconclusive; Vaccinia Venus: inactive; FMDV antiviral: inactive; Giardia FBPA inh: inactive; HCMV inh: inactive; VACV mCherry inh: inactive

What do the screens show for `CC(C(=O)N(C)C1CCS(=O)(=O)C1)N1C(=O)/C(=C/c2ccco2)SC1=S` (stereo not drawn)?
HCV inhibitor: inactive; FMDV antiviral: inactive; Giardia FBPA inh: inactive; HCMV inh: -93

What do the screens show for `CCOC(=O)c1c(C)n(C)c2ccc(O)cc12`?
HCMV inh: inactive

How did CN(C(=O)CSc1nc2ccc(NC(=O)c3cccs3)cc2s1)c1ccccc1 do in these assays?
Vaccinia Venus: inactive; FMDV antiviral: inconclusive; HCMV inh: -76; VACV mCherry inh: inactive

What do the screens show for `Cc1cccc(Cn2c(SCc3ccc(C(=O)N4CCCCCC4)cc3)nc3ccncc32)c1`?
Vaccinia Venus: inconclusive; FMDV antiviral: inactive; HCMV inh: -90; VACV mCherry inh: inconclusive

How did COC(=O)/C=C1/S/C(=N/N=C/c2ccc(N(C)C)cc2)NC1=O do in these assays?
HCV inhibitor: inactive; Giardia FBPA inh: inactive

What do the screens show for `COc1c(OC)c2occc2c2oc(=O)ccc12`?
Vaccinia Venus: inactive; FMDV antiviral: inactive; Giardia FBPA inh: inactive; VACV mCherry inh: inactive

How did N/C(=N\OC(=O)Cc1ccccc1[N+](=O)[O-])c1ccncc1 do in these assays?
HCV inhibitor: inactive; Vaccinia Venus: inactive; FMDV antiviral: inactive; Giardia FBPA inh: inactive; HCMV inh: -61.1; VACV mCherry inh: inactive

What do the screens show for `CCOC(=O)c1ccc(NC(=O)c2nsc3ccccc23)cc1`?
Vaccinia Venus: inactive; FMDV antiviral: inactive; HCMV inh: -78; VACV mCherry inh: inactive

How did Cc1ccc(C(=O)N/N=C/C=C/c2ccccc2)cc1 do in these assays?
HCV inhibitor: inactive; Vaccinia Venus: inactive; FMDV antiviral: inactive; Giardia FBPA inh: inactive; HCMV inh: inactive; VACV mCherry inh: inactive

What do the screens show for `CC1CC2C3CCC4=CC(=O)C=C[C@@]4(C)[C@]3(F)C(O)C[C@]2(C)[C@]1(O)C(=O)COP(=O)(O)O` (stereo partly drawn)?
Giardia FBPA inh: inactive

What do the screens show for `O=C(Nc1cccc(C(F)(F)F)c1)c1cnn(-c2cccc(F)c2)c1C1CCNCC1`?
Vaccinia Venus: inactive[7.34 µM]; FMDV antiviral: inactive; HCMV inh: -77; VACV mCherry inh: inactive[7.34 µM]

What do the screens show for `CCC(CO)Oc1cc(NC(=O)c2cccc([N+](=O)[O-])c2)c2ncn(C(C)C)c2c1` (stereo not drawn)?
HCV inhibitor: 2.8µM; Vaccinia Venus: inactive; FMDV antiviral: inactive; HCMV inh: inactive; VACV mCherry inh: inactive

How did CN(C)/C=N/c1cc(=O)[nH]c(=O)n1C do in these assays?
HCV inhibitor: inactive; Vaccinia Venus: inactive; FMDV antiviral: inactive; Giardia FBPA inh: inactive; HCMV inh: inactive; VACV mCherry inh: inactive

How did COc1ccc(-c2cn(-c3ccc(OC)cc3)c3[n+]2-c2ccccc2CC3)cc1 do in these assays?
HCV inhibitor: inactive; Vaccinia Venus: inactive; FMDV antiviral: 15.8µM; Giardia FBPA inh: inactive; HCMV inh: -96.9; VACV mCherry inh: inactive

Results for Cc1cccc(NC(=O)CSc2nc3ccccc3nc2N2CCCCC2)c1C ?
Vaccinia Venus: inactive; FMDV antiviral: inactive; HCMV inh: inactive; VACV mCherry inh: inactive

How did CCN(CC)CCOC(=O)c1cc(Cl)c(N)cc1OC do in these assays?
HCV inhibitor: 4.5µM; Vaccinia Venus: inactive; FMDV antiviral: inactive; Giardia FBPA inh: inactive; HCMV inh: inactive; VACV mCherry inh: inactive

Results for O=C(c1ccc(Cl)cc1)C1CCCN(Cc2ccc3nonc3c2)C1 (stereo not drawn) ?
HCV inhibitor: 22.4µM; FMDV antiviral: inactive; Giardia FBPA inh: inactive; HCMV inh: inactive

Results for CN(CC(=O)Nc1cccc(F)c1)C(=O)c1ccc(N2CCCC2)c([N+](=O)[O-])c1 ?
HCV inhibitor: inconclusive; Vaccinia Venus: inactive; FMDV antiviral: inactive; HCMV inh: -61; VACV mCherry inh: inactive

Results for Brc1cc2c(cc1/C=N/Nc1nc(N3CCCC3)nc(N3CCOCC3)n1)OCO2 ?
HCV inhibitor: 2.8µM; FMDV antiviral: inconclusive; Giardia FBPA inh: inactive; HCMV inh: inactive

What do the screens show for `O=C(C[n+]1ccccc1Cl)c1cccc([N+](=O)[O-])c1`?
Vaccinia Venus: inactive; VACV mCherry inh: inactive

How did CCc1nc(SCC(=O)Nc2ccc(Br)cn2)n[nH]1 do in these assays?
HCMV inh: inactive

From PubChem
